Inconclusive results are not listed. The source made the active and inactive calls. The calls were made as follows: active = hit-call score of the fitted dose curve at least 0.9, where 1 is the maximum; inconclusive = response in the unintended direction; inactive = score below 0.9.

Results on 16 compounds are retold here after PubChem BioAssay (EPA / NIEHS).

Chain of Bile acid receptor (Homo sapiens) (Q96RI1 whole entry, looked up, the tested form may be a part): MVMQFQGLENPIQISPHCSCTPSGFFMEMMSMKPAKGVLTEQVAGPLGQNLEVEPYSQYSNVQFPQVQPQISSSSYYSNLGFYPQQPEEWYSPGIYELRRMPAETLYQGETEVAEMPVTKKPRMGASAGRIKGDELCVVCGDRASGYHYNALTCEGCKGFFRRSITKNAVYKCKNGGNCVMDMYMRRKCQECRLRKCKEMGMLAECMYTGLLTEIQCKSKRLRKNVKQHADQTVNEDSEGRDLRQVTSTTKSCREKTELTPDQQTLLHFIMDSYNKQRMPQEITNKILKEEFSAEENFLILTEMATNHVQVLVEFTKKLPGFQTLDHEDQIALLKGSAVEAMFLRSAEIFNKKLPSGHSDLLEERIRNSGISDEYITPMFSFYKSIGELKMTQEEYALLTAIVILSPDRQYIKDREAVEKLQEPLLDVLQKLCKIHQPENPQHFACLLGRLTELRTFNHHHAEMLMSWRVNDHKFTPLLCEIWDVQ

This experiment has as its target Bile acid receptor (Homo sapiens) (UniProt Q96RI1). Nature of the experiment: OT_FXR_FXRSRC1_0480: Odyssey Thera (OT) 8-hour HEK293T Protein-Complementation Assay for Farnesoid X receptor/SRC-1 Co-activator (AID 2283383). As for the experimental part:
OT_FXR_FXRSRC1_0480 is a cell-based assay that uses HEK293T, a human kidney cell line, with measurements taken at 8 hours after chemical dosing in a 384-well plate.OT_FXR_FXRSRC1_0480 is one of one assay component(s) measured or calculated from the OT_FXR_FXRSRC1_0480 assay. It is designed to make measurements of protein fragment complementation, a form of binding reporter, as detected with fluorescence intensity signals by Protein-fragment Complementation technology.Data from the assay component OT_FXR_FXRSRC1_0480 was analyzed into 1 assay endpoint. This assay endpoint, OT_FXR_FXRSRC1_0480, was analyzed in the positive analysis fitting direction relative to DMSO as the negative control and baseline of activity. Using a type of binding reporter, measures of receptor for gain-of-signal activity can be used to understand the binding at the pathway-level as they relate to the gene NR1H4. Furthermore, this assay endpoint can be referred to as a primary readout, because the performed assay has only produced 1 assay endpoint. To generalize the intended target to other relatable targets, this assay endpoint is annotated to the nuclear receptor intended target family, where the subfamily is non-steroidal.
Protein-fragment complementation assay, or PCA, is a method for the identification and quantification of protein-protein interactions. In the PCA, the proteins of interest ("bait" and "prey") are each covalently linked to fragments of a third protein (e.g. DHFR, which acts as a "reporter"). Interaction between the bait and the prey proteins brings the fragments of the reporter protein in close proximity to allow them to form a functional reporter protein whose activity can be measured.
For `CC(C)(C#N)c1cc(Cn2cncn2)cc(C(C)(C)C#N)c1`, the compound was called inactive.
Regarding `O=C1NC(=O)c2ccccc21`, the result was inactive.
Consider `CCCC/C=C\CCCCCCCCCC=O`, for which the compound was classed as inactive.
In the case of `COc1c(Cl)c(Cl)c(Cl)c(Cl)c1Cl`, the compound was classed as inactive.
`BrC1CCC(Br)C(Br)CCC(Br)C(Br)CCC1Br` (stereo unspecified): the AC50 (commonly the concentration at which the activity in the assay is half-maximal) was 18.2 µM (active).
Same read-out and setting: to `CCN(CC)c1ccc2c(-c3ccccc3C(=O)O)c3ccc(=[N+](CC)CC)cc-3oc2c1` belongs 35.2 µM (active); to `C=CC(C)(O)CCC=C(C)CCC=C(C)C` (stereo unspecified), 59.4 µM (active).
`CCC(=O)/C=C/C1C(C)=CCCC1(C)C` (stereo unspecified): the AC50 was 50 µM (active).
In the case of `CC(=O)C=CC1=C(C)CCCC1(C)C`, the call was inactive.
Take `CC(C)=CCCC(C)CC=O` (stereo unspecified): the compound was classed as inactive.
Take `OCCN1CCNCC1`: the compound was called inactive.
For `c1ccc(CCCc2ccccn2)cc1`, the AC50 was 50 µM (active).
Regarding `NCCCN1CCOCC1`, the compound was called inactive.
On to `COc1cc(C(C)(C)C)c(O)c(C(C)(C)C)c1`, for which the AC50 is 67 µM (active).
Consider `CCCCCCCCCCCCCC(=O)O`, for which the compound was classed as inactive.
On to `O=Nc1ccc(Nc2ccccc2)cc1`, for which the compound was called inactive.
